Where a name gives a salt, the structure may show the parent alone. ± gives the standard deviation of the averaged measurements.
What was measured:
Experiment in all cases: growth (OD600 after 10 h); higher = more growth (less inhibition)
[1] = test system: E. coli TESEC Alr+ wild-type control; conditions: compound 0.1 mM; raw OD600 reference: median of DMSO wells 0.241, cell-free background 0.041
Procedure: (§1)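 TESEC Mtb Alr E. coli, or the Alr+ wild-type control, in 384-well plates with Prestwick library compounds at 0.1 mM and 1% DMSO, across arabinose induction levels of 1E3 to 1E7 nM. Growth is read as OD600 after 10 h at 37 °C in triplicate biological replicates.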

E. coli TESEC Mtb Asd = conditions: compound 0.1 mM
Procedure: (§2)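 TESEC E. coli strains in which the native enzyme is deleted and replaced by arabinose-inducible Mtb Asd, DapB, CysH or TrpD, each grown in its selective medium. Strains were screened against the Prestwick library at 0.1 mM and 1% DMSO in 384-well format at low and high arabinose induction. Growth is read as OD600 after 10 h in triplicate.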

E. coli TESEC Mtb DapB = conditions: compound 0.1 mM
Procedure: as §2

[2] = test system: E. coli TESEC Alr+ wild-type control; conditions: compound 0.1 mM; raw OD600 reference: median of DMSO wells 0.49, cell-free background 0.052
Procedure: (§3)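 TESEC Mtb Alr E. coli (ΔaraC ΔtolC ΔentC Δalr ΔdadX, arabinose-inducible Mtb Alr) or the Alr+ wild-type control strain, grown in defined M9-fructose medium without D-alanine in 96-well plates with Prestwick library compounds at 0.1 mM and 1% DMSO. Low Alr induction is 0.1 µM arabinose and high induction is 10 mM arabinose.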

E. coli TESEC Mtb Alr [3] = conditions: compound 0.1 mM
Procedure: as §3

E. coli TESEC Mtb Alr [4] = conditions: compound 0.1 mM; remark: listed apart in the source
Procedure: as §1

[5] = arabinose induction (level): High, raw OD600 reference: median of DMSO wells 0.331, cell-free background 0.041
[6] = arabinose induction (level): Low, raw OD600 reference: median of DMSO wells 0.417, cell-free background 0.041
[7] = arabinose induction (level): High, raw OD600 reference: median of DMSO wells […], cell-free background 0.041
[8] = arabinose induction (level): Low, raw OD600 reference: median of DMSO wells 0.227, cell-free background 0.041
[9] = arabinose 100 nM, raw OD600 reference: median of DMSO wells 0.413, cell-free background 0.052
[10] = arabinose 10000000 nM, raw OD600 reference: median of DMSO wells […], cell-free background 0.052
[11] = arabinose 1000 nM, raw OD600 reference: median of DMSO wells 0.294, cell-free background 0.041
[12] = arabinose 10000 nM, raw OD600 reference: median of DMSO wells 0.264, cell-free background 0.041
[13] = arabinose 100000 nM, raw OD600 reference: median of DMSO wells 0.201, cell-free background 0.041
[14] = arabinose 1000000 nM, raw OD600 reference: median of DMSO wells 0.193, cell-free background 0.041
[15] = arabinose 10000000 nM, raw OD600 reference: median of DMSO wells 0.146, cell-free background 0.041

Row | SMILES | growth [1] | growth (E. coli TESEC Mtb Asd; [5]) | growth (E. coli TESEC Mtb Asd; [6]) | growth (E. coli TESEC Mtb DapB; [7]) | growth (E. coli TESEC Mtb DapB; [8]) | growth [2] | growth (E. coli TESEC Mtb Alr [3]; [9]) | growth (E. coli TESEC Mtb Alr [3]; [10]) | growth (E. coli TESEC Mtb Alr [4]; [11]) | growth (E. coli TESEC Mtb Alr [4]; [12]) | growth (E. coli TESEC Mtb Alr [4]; [13]) | growth (E. coli TESEC Mtb Alr [4]; [14]) | growth (E. coli TESEC Mtb Alr [4]; [15])
1 | CC[C@@H](CO)NCCN[C@@H](CC)CO [Ethambutol dihydrochloride] | 0.25 ± 0.0032 | 0.353 ± 0.067 | 0.39 ± 0.091 | 0.19 ± 0.0055 | 0.2 ± 0.022 | 0.476 ± 0.06 | 0.411 ± 0.0072 | 0.366 ± 0.015 | – | – | – | – | –
2 | Cc1ccc(S(=O)(=O)NC(=O)NN2CCCCCC2)cc1 [Tolazamide] | 0.256 ± 0.0047 | 0.293 ± 0.026 | 0.414 ± 0.05 | 0.214 ± 0.0044 | 0.235 ± 0.015 | 0.482 ± 0.053 | 0.398 ± 0.017 | 0.354 ± 0.014 | – | – | – | – | –
3 | CCn1cc(C(=O)O)c(=O)c2cc(F)c(N3CCNCC3)nc21 [Enoxacin] | 0.0456 ± 0.0012 | 0.0919 ± 0.024 | 0.0687 ± 0.0059 | 0.06527 ± 0.00061 | 0.061 ± 0.0086 | 0.05513 ± 0.00042 | 0.0588 ± 0.0019 | 0.05293 ± 0.00025 | – | – | – | – | –
4 | CCC(Cc1c(I)cc(I)c(N)c1I)C(=O)O (stereo not drawn) [Iopanoic acid] | 0.0835 ± 0.0044 | 0.114 ± 0.0023 | 0.0943 ± 0.0055 | 0.148 ± 0.005 | 0.177 ± 0.005 | 0.263 ± 0.0034 | 0.339 ± 0.018 | 0.0809 ± 0.0061 | – | – | – | – | –
5 | CC(=O)OC(C)C[N+](C)(C)C (stereo not drawn) [Methacholine chloride] | 0.238 ± 0.0071 | 0.361 ± 0.092 | 0.428 ± 0.025 | 0.2263 ± 0.0013 | 0.243 ± 0.023 | 0.466 ± 0.066 | 0.413 ± 0.021 | 0.361 ± 0.015 | – | – | – | – | –
6 | C[C@](N)(Cc1ccc(O)c(O)c1)C(=O)O [Methyldopa (L,-)] | 0.241 ± 0.011 | 0.356 ± 0.044 | 0.458 ± 0.041 | 0.187 ± 0.0082 | 0.226 ± 0.022 | 0.508 ± 0.05 | 0.411 ± 0.015 | 0.345 ± 0.026 | – | – | – | – | –
7 | CN1CCC(=C2c3ccccc3CCc3cccnc32)CC1 [Azatadine maleate] | 0.1961 ± 0.0017 | 0.209 ± 0.017 | 0.313 ± 0.045 | – | – | – | 0.4 ± 0.013 | 0.338 ± 0.018 | 0.271 ± 0.0097 | 0.256 ± 0.0041 | 0.178 ± 0.0055 | 0.18 ± 0.0037 | 0.132 ± 0.0041
8 | CCC1(c2ccccc2)NC(=O)N(C)C1=O (stereo not drawn) [Mephenytoin] | 0.249 ± 0.0037 | 0.235 ± 0.029 | 0.328 ± 0.072 | 0.184 ± 0.013 | 0.24 ± 0.037 | 0.501 ± 0.091 | 0.427 ± 0.0055 | 0.31 ± 0.011 | – | – | – | – | –
9 | CCN1CCN(C(=O)N[C@@H](C(=O)N[C@@H]2C(=O)N3C(C(=O)O)=C(CSc4nnnn4C)CS[C@H]23)c2ccc(O)cc2)C(=O)C1=O [Cefoperazone dihydrate] | 0.2999 ± 0.0024 | 0.413 ± 0.016 | 0.417 ± 0.087 | 0.201 ± 0.0085 | 0.239 ± 0.042 | 0.512 ± 0.039 | 0.221 ± 0.078 | 0.341 ± 0.025 | – | – | – | – | –
10 | NC(N)=Nc1nc(CSCC/C(N)=N/S(N)(=O)=O)cs1 [Famotidine] | 0.248 ± 0.0073 | 0.348 ± 0.074 | 0.436 ± 0.038 | 0.206 ± 0.043 | 0.203 ± 0.025 | 0.465 ± 0.058 | 0.413 ± 0.0053 | 0.328 ± 0.014 | – | – | – | – | –
11 | CC(C)(Oc1ccc(CCNC(=O)c2ccc(Cl)cc2)cc1)C(=O)O [Bezafibrate] | 0.249 ± 0.0031 | 0.237 ± 0.074 | 0.298 ± 0.021 | 0.184 ± 0.012 | 0.216 ± 0.013 | 0.483 ± 0.015 | 0.43 ± 0.0059 | 0.322 ± 0.019 | – | – | – | – | –
12 | OCc1cc(C(O)CNCCCCCCOCCCCc2ccccc2)ccc1O (stereo not drawn) [Salmeterol] | 0.166 ± 0.0032 | 0.176 ± 0.01 | 0.202 ± 0.049 | 0.208 ± 0.017 | 0.214 ± 0.017 | 0.399 ± 0.032 | 0.349 ± 0.0092 | 0.201 ± 0.033 | – | – | – | – | –
13 | CC(C(=O)O)c1cccc(C(=O)c2ccccc2)c1 (stereo not drawn) [Ketoprofen] | 0.227 ± 0.0059 | 0.247 ± 0.013 | 0.335 ± 0.038 | 0.184 ± 0.018 | 0.248 ± 0.058 | 0.533 ± 0.084 | 0.428 ± 0.018 | 0.36 ± 0.005 | – | – | – | – | –
14 | CC[C@H](C)C(=O)O[C@H]1C[C@H](O)C=C2C=C[C@H](C)[C@H](CC[C@@H](O)C[C@@H](O)CC(=O)O)[C@H]21 [Pravastatin] | 0.229 ± 0.013 | 0.323 ± 0.015 | 0.37 ± 0.059 | 0.209 ± 0.0069 | 0.225 ± 0.025 | 0.455 ± 0.03 | 0.4188 ± 0.0036 | 0.337 ± 0.026 | – | – | – | – | –
15 | COc1cc(C(=O)NC2CCCNC2)cc(OC)c1OC (stereo not drawn) [Troxipide] | 0.225 ± 0.0045 | 0.353 ± 0.075 | 0.427 ± 0.057 | 0.19 ± 0.012 | 0.216 ± 0.0046 | 0.504 ± 0.1 | 0.402 ± 0.014 | 0.359 ± 0.038 | – | – | – | – | –
16 | Cc1ccnc2c1NC(=O)c1cccnc1N2C1CC1 [Nevirapine] | 0.233 ± 0.0085 | 0.399 ± 0.051 | 0.391 ± 0.053 | 0.209 ± 0.012 | 0.243 ± 0.0097 | 0.507 ± 0.057 | 0.402 ± 0.014 | 0.343 ± 0.011 | – | – | – | – | –
17 | Cc1onc(-c2c(Cl)cccc2Cl)c1C(=O)N[C@@H]1C(=O)N2[C@@H]1SC(C)(C)[C@@H]2C(=O)O [Dicloxacillin sodium salt hydrate] | 0.222 ± 0.0048 | 0.251 ± 0.056 | 0.311 ± 0.09 | – | – | – | 0.403 ± 0.0099 | 0.351 ± 0.017 | 0.226 ± 0.11 | 0.261 ± 0.0043 | 0.196 ± 0.02 | 0.185 ± 0.007 | 0.149 ± 0.0044
18 | COCC1=C(C(=O)OC(C)OC(=O)OC(C)C)N2C(=O)[C@@H](NC(=O)/C(=N\OC)c3csc(N)n3)[C@H]2SC1 (stereo partly drawn) [Cefpodoxime proxetil] | 0.2132 ± 0.002 | 0.215 ± 0.051 | 0.179 ± 0.034 | – | – | – | 0.0545 ± 0.0063 | 0.278 ± 0.016 | 0.116 ± 0.0091 | 0.0588 ± 0.0019 | 0.22 ± 0.011 | 0.166 ± 0.008 | 0.165 ± 0.0036
19 | CS(=O)(=O)c1ccc([C@@H](O)[C@@H](CF)NC(=O)C(Cl)Cl)cc1 [Florfenicol] | 0.0412 ± 0.0009 | 0.054 ± 0.0047 | 0.0538 ± 0.0014 | 0.0485 ± 0.0014 | 0.0488 ± 0.001 | 0.05113 ± 0.00023 | 0.05607 ± 0.00047 | 0.0524 ± 0.0018 | – | – | – | – | –
20 | Clc1ccc(C(Cn2ccnc2)OCc2ccsc2Cl)c(Cl)c1 (stereo not drawn) [Tioconazole] | 0.04147 ± 0.00032 | 0.0476 ± 0.0011 | 0.0482 ± 0.0016 | – | – | – | 0.0561 ± 0.0097 | 0.051 ± 0.00017 | 0.0412 ± 0.0011 | 0.0461 ± 0.00071 | 0.04173 ± 0.00029 | 0.0443 ± 0.00052 | 0.04223 ± 0.00035
